Measurements as given in PubChem BioAssay AID1159580 (chemical genetic matrix, 2015).
Where “and” joins values, the source holds several entries; their conditions need not be identical. Equal entries are not always repeated. About 2,000 (36%) of roughly 5,500 compounds were called active. Roughly 18% stayed inconclusive and do not appear here. Cut-off read from the data, not from the text of the source: active = normalized growth mostly below about 0.91 (no sharp cut-off); inconclusive = no clear call, values can overlap the other calls; inactive = mostly above about 0.92. Some of the results follow.

Test: chemical genetic growth profiling, strain panel (AID 1159580);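 note: tested at 20 µM; growth read once vehicle control cultures reached saturation at 30 °C; 1 = growth at the plate median or of vehicle wells; lower values mean less growth of the strain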
Conditions: S. cerevisiae deletion strains, growth OD

Measured: normalized growth

C[N+](C)(C)CCOC(N)=O
inactive: locus YAL013W, strain DEP1, active compounds read low 1.01 | locus YAL021C, strain ccr4, active compounds read low 1.03 | locus YAL026C, strain drs2, active compounds read low 1.01 | locus YAL030W, strain snc1, active compounds read low 1.01 | locus YAL040C, strain CLN3, active compounds read low 1.05 | locus YBL061C, strain skt5, active compounds read low 1.03 | locus YBR009C, strain hhf1, active compounds read low 0.997 | locus YBR021W, strain FUR4, active compounds read low 1.06 | locus YBR023C, strain chs3, active compounds read low 1.02 | locus YBR171W, strain sec66, active compounds read low 1.02 | locus YBR229C, strain ROT2, active compounds read low 1.01 | locus YBR231C, strain swc5, active compounds read low 1.02 | locus YBR279W, strain paf1, active compounds read low 1.01 | locus YCL011C, strain gbp2, active compounds read low 1.01 | locus YCL016C, strain dcc1, active compounds read low 1.03 | locus YCL029C, strain bik1, active compounds read low 0.973 | locus YCL061C, strain MRC1 (second series), active compounds read low 0.987 | locus YCL069W, strain vba3, active compounds read low 1.03 | locus YCR088W, strain abp1, active compounds read low 1.01 | locus YDL005C, strain med2, active compounds read low 1.03 | locus YDL035C, strain GPR1, active compounds read low 1.04 | locus YDL040C, strain nat1, active compounds read low 1.02 | locus YDL074C, strain BRE1, active compounds read low 0.995 | locus YDL101C, strain DUN1, active compounds read low 0.986 | locus YDL185W, strain tfp1, active compounds read low 0.953 | locus YDL192W, strain arf1, active compounds read low 0.976 | locus YDR001C, strain nth1, active compounds read low 1.02 | locus YDR069C, strain doa4, active compounds read low 1.01 | locus YDR101C, strain arx1, active compounds read low 1 | locus YDR137W, strain rgp1, active compounds read low 1.04 | locus YDR150W, strain NUM1, active compounds read low 1.01 | locus YDR159W, strain sac3, active compounds read low 1.02 | locus YDR162C, strain NBP2, active compounds read low 1.03 | locus YDR195W, strain ref2 1.06 | locus YDR297W, strain sur2, active compounds read low 1.02 | locus YDR318W, strain mcm21, active compounds read low 0.987 | locus YDR334W, strain swr1, active compounds read low 1.02 | locus YDR335W, strain msn5, active compounds read low 1.03 | locus YDR388W, active compounds read low 0.984 | locus YDR392W, strain spt3, active compounds read low 1.02 | locus YDR502C, strain sam2, active compounds read low 0.99 | locus YEL003W, strain gim4, active compounds read low 1.02 | locus YEL037C, strain rad23, active compounds read low 1.02 | locus YEL061C, strain CIN8 (second series), active compounds read low 1.01 | locus YEL061C, strain CIN8, active compounds read low 1 | locus YER002W, strain NOP16, active compounds read low 0.986 | locus YER015W, strain faa2, active compounds read low 1.03 | locus YER016W, strain bim1, active compounds read low 1.01 | locus YER110C, active compounds read low 0.944 | locus YER111C, strain swi4, active compounds read low 1.03 | locus YER155C, strain BEM2 (second series), active compounds read low 1.03 | locus YER155C, strain BEM2, active compounds read low 0.991 | locus YER167W, strain BCK2, active compounds read low 1.01 | locus YFR010W, strain ubp6, active compounds read low 1.02 | locus YGL078C, strain dbp3, active compounds read low 0.986 | locus YGL086W, strain mad1, active compounds read low 1 | locus YGL167C, strain pmr1, active compounds read low 1.03 | locus YGL173C, strain kem1, active compounds read low 1.02 | locus YGL227W, strain vid30, active compounds read low 1.01 | locus YGL240W, strain doc1, active compounds read low 1.02 | locus YGL248W, strain PDE1, active compounds read low 1.01 | locus YGL253W, strain hxk2, active compounds read low 1.02 | locus YGR078C, strain PAC10, active compounds read low 0.992 and 0.993 | locus YGR135W, strain pre9, active compounds read low 0.978 | locus YGR252W, strain gcn5, active compounds read low 1.07 | locus YHR013C, strain ard1, active compounds read low 1.04 | locus YHR027C, strain rpn1, active compounds read low 1.01 | locus YHR030C, strain SLT2, active compounds read low 1.01 and 0.989 | locus YHR079C, strain IRE1 (second series), active compounds read low 0.962 | locus YHR079C, strain IRE1, active compounds read low 0.998 | locus YHR094C, strain hxt1, active compounds read low 0.976 | locus YHR129C, strain ARP1, active compounds read low 1 | locus YHR142W, strain chs7, active compounds read low 1.02 | locus YHR200W, strain rpn10, active compounds read low 0.979 | locus YIL066C, strain RNR3, active compounds read low 1.02 | locus YIL073C, strain SPO22, active compounds read low 0.927 | locus YIL125W, strain kgd1, active compounds read low 0.986 | locus YIR030C, strain dcg1, active compounds read low 0.959 | locus YJL092W, strain hpr5, active compounds read low 1.01 | locus YJL095W, strain BCK1 (second series), active compounds read low 1.03 | locus YJL095W, strain BCK1, active compounds read low 0.981 and 0.988 | locus YJL115W, strain asf1, active compounds read low 1.02 | locus YJL129C, strain trk1, active compounds read low 1.02 | locus YJL134W, strain LCB3, active compounds read low 1 | locus YJL164C, strain tpk1, active compounds read low 1.01 | locus YJL166W, strain qcr8, active compounds read low 0.992 | locus YJL168C, strain set2, active compounds read low 0.986 | locus YJL187C, strain SWE1 (second series), active compounds read low 0.986 | locus YJL187C, strain SWE1, active compounds read low 1.02 | locus YJR043C, strain POL32, active compounds read low 1.05 | locus YJR066W, strain TOR1, active compounds read low 0.999 | locus YJR075W, strain HOC1, active compounds read low 0.989 | locus YKL009W, strain mrt4, active compounds read low 0.957
